# ClpP mod – qHTS Assay for Activators of ClpP | ATP-dependent Clp protease proteolytic subunit (Bacillus subtilis (strain 168)), P80244 | purified B. subtilis ClpP, FRET peptide cleavage, 20 min | Potency, µM (doses to about 57.5 µM), inactives show at the highest dose activity change, negative = active | actives 1.9% (n = 340,000); active = well fitted falling curve with a large enough effect; inconclusive = small, poorly fitted or top-dose-only effect; inactive = no such curve, though single readings can be large or run the other way; also: potency is read from the fitted curve at half-maximal effect; the source files actives as falling curves though it sought activators and does not explain the sign; nearly all actives have a fitted effect of over 65% in size
#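 FRET quenching reversal measured ClpP activation: 10 microg/mL B. subtilis ClpP at pH 8 with the FRET-FV decapeptide, read at 430 nm after 320 nm excitation. The 20-min minus 0-min signal was scaled between DMSO/no-enzyme wells and ADEP (5.8 microM final).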
# gsp agonist – qHTS for Agonist of gsp, the Etiologic Mutation Responsible for Fibrous Dysplasia/McCune-Albright Syndrome: qHTS. actives 0.13% (n = 340,000). Potency, µM (series often up to 76.9 µM), for inactives: at the highest dose activation (cAMP increase), usual class: activators. gsp mutant cells, cAMP HTRF, 30 min; active = well fitted activation curve with a large enough effect; inconclusive = small, poorly fitted or top-dose-only effect, or another doubt; inactive = no such curve, though single readings can be large or run the other way; cell line not stated here;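 also: phosphodiesterase inhibitor Ro 20-1724 added with compounds to block cAMP breakdown; potency is read from the fitted curve at half-maximal effect; nearly all actives have a fitted effect of over 60% in size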
#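 Cells stably selected in G418 were plated at 2000/well, grown 16-24 hr, then given compounds in DMSO with the PDE inhibitor […] (300 uM solution added) for 30 min at 37C; cAMP was read by HTRF.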
# RXFP1 agonist – qHTS Assay for Agonists of the Relaxin Receptor RXFP1. Relaxin receptor 1 (Homo sapiens), Q9HBX9. HEK293T-RXFP1 cAMP TR-FRET, 30 min; response scale: percent of porcine relaxin response, buffer zero. Potency, µM (highest dose often 57.5 µM), for inactives: top-dose activation, most hits filed as activators. actives 0.3% (n = 370,000); active = well fitted activation curve with a large enough effect; inconclusive = small, poorly fitted or top-dose-only effect; also: potency is read from the fitted curve at half-maximal effect; % is scaled to controls: 0 for no effect and ±100 for the full control effect; nearly all actives have a fitted effect of over 60% in size
# Target sequence (Q9HBX9 whole entry, looked up): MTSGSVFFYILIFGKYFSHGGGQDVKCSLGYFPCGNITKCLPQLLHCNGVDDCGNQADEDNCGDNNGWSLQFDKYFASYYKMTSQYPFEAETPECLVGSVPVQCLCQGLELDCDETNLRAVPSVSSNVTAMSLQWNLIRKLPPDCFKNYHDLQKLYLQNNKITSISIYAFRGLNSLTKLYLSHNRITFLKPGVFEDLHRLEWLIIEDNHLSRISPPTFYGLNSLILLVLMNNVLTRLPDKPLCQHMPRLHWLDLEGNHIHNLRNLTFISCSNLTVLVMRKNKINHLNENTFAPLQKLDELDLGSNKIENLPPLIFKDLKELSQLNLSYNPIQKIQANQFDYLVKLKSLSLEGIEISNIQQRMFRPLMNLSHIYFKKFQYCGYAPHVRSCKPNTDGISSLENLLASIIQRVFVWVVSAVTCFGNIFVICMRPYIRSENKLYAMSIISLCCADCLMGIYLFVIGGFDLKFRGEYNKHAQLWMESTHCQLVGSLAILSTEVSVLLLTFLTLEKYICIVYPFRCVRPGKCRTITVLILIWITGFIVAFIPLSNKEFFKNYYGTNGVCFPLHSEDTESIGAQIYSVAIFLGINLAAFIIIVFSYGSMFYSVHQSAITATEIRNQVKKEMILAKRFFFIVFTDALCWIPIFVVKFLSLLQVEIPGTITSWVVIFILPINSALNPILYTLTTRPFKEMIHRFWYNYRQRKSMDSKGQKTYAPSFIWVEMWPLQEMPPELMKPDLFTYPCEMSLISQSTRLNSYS
#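 HEK293T cells stably expressing RXFP1 were pretreated with the PDE4 inhibitor Ro 20174, exposed to compounds for 30 min at 37C, lysed, and cAMP was read by TR-FRET. Data normalized to buffer (basal) and 29 nM porcine relaxin (100%).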
# gsp antag – qHTS for Antagonists of gsp, the Etiologic Mutation Responsible for Fibrous Dysplasia/McCune-Albright Syndrome: qHTS; AID 624288, 2012; gsp-mutant cells, cAMP HTRF, 30 min; actives 0.4% (n = 340,000); Potency, µM (highest dose often 76.9 µM), inactives show top-dose activity change, negative = inhibition, actives largely listed as inhibitors; calls by dose curve; cell line not stated here;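 also: intracellular cAMP measured with PDE inhibitor Ro 20-1724 present during compound exposure; potency is read from the fitted curve at half-maximal effect; % is scaled to controls: 0 for no effect and ±100 for the full control effect; nearly all actives have a fitted effect of over 65% in size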
#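 G418-selected cells were plated in DMEM/10% FBS for 16-24 h at 37C, then treated with compounds plus the PDE inhibitor […] (300 uM solution added) for 30 min at 37C. Intracellular cAMP was measured by HTRF after 30 min lysis at room temperature.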
# pAkt inh – HTS Assay for Inhibitors of Akt Phophorylation: Primary Screen; Neuro2A IGF-stimulated pAkt S473 HTRF, 20 min; stronger effect = lower value; activity change, % for hits at 50 µM; AID 651550, 2012; actives 0.32% (n = 360,000); in the data active = activity change below about -80%; inconclusive = mostly about -51% to -80%; also: % is scaled to controls: 0 for no effect and ±100 for the full control effect
#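 Single-point screen (50 µM final compound) in Neuro2A cells stimulated 20 min with 6 nM IGF at 37 deg C. After lysis, Ser473-phosphorylated Akt read by HTRF (ex 330 nm, em 615/665 nm) as the 665/615 ratio.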
# RXFP1 antag – qHTS Assay for Antagonists of the Relaxin Receptor RXFP1. Relaxin receptor 1 (Homo sapiens), Q9HBX9. actives 0.59% (n = 350,000). HEK293-RXFP1, relaxin-stimulated cAMP HTRF, 30 min; stronger effect = lower value. activity change, negative = inhibition, % at 57.5 µM;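 active = activity change of -60% or lower, but not beyond a set lower limit; inconclusive = change between -60% and -40%, or beyond the set limit; inactive = change above -40%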; also: % is scaled to controls: 0 for no effect and ±100 for the full control effect
# * hit, by the source's call; i = inactive; u = inconclusive; x = no result given; ! = repeats disagree; [ ] = remark or other dose. An excerpt weighted towards active compounds, which were near 2.7% of everything screened.
SMILES,ClpP mod,gsp agonist,RXFP1 agonist,gsp antag,pAkt inh,RXFP1 antag
Cc1ccc(C(=O)C[n+]2cccc3cccc(O)c32)cc1,-4%,x,x,x,x,x
CCN(CC)C(=O)CSC1=Nc2ccccc2C2=NC(c3ccccc3)C(=O)N12 (stereo not given),16µM*,u,1%,-16%,i,-1
C[C@@H]1C[C@H]2[C@@H]3CCC4=CC(=O)C=C[C@]4(C)[C@@]3(F)[C@@H](O)C[C@]2(C)[C@@]1(O)C(=O)COC(=O)c1ccncc1,x,x,x,x,x,-11
COc1ccc2c(Cl)c(C(=O)NCCc3ccc(S(N)(=O)=O)cc3)sc2c1,14µM*,-7%[15.4 µM],23%,-7%,i,-7
N#Cc1nc(N2CCCCC2)nc(N2CCCCC2)n1,-3%,x,x,x,x,x
c1ccc2c(c1)nnn2Cc1nnc2sc(-c3ccc4c(c3)OCCO4)nn12,32µM*,-7%,7%,-5%,i,0
COc1cc2[nH]c(=O)n(CCCCCC(=O)N3CCN(c4ccccc4)CC3)c(=O)c2cc1OC,-24%,-17%,1%,4%,i,-4
O=C1CN(C(=O)c2ccccc2F)C(c2ccccc2)c2cc(F)ccc2N1 (stereo not given),-3%,-18%,-1%,5%,i,-5
COc1ccccc1C(=O)C1CCCN(C(=O)c2cccc(Cn3cccn3)c2)C1 (stereo not given),-3%,-12%[15.4 µM],0%,-6%,i,-3
CC1(C(=O)Nc2cccc3cccnc23)CCN1Cc1cccc2c1OCO2 (stereo not given),32µM*,x,x,x,i,x
COc1ccc2c(c1)c(CC(=O)NCc1cc([N+](=O)[O-])ccc1O)c(C)n2C(=O)c1ccc(Cl)cc1,1%,8%,5%,35µM*,i,-84*
CCOCCSc1nc2c(c(=O)[nH]c(=O)n2C)n1CCCc1ccccc1,-2%,0%,1%,10%,-114%*,3
CCOC(=O)Nc1nnc(/C=C/c2ccc(OC)cc2)s1,13µM*,14%,-1%,6%,i,-7
CC1(C)Cc2ccccc2C(NNC(=O)c2ccncc2)=N1,3%,-17%,2%,1%,i,7
Cc1cccc(/C=C2\Sc3ccc(C(=O)N4CCCCC4)cc3N(C)C2=O)c1,-2%,-24%,0%,6%,x,-32
CS(=O)(=O)N1CCc2cc(S(=O)(=O)NCc3ccccc3Cl)ccc21,-2%,x,0%,x,x,-12
CCOc1ccccc1NC(=O)Cn1c(=O)n(CCC(C)C)c(=O)c2cccnc21,0%,x,u,x,x,x
COC(=O)C(O)(CC(=O)Nc1ccccc1OC)C(F)(F)F (stereo not given),1%,-57%,3%,-5%,-99%*,-9
Cc1c(/C(O)=C2/C(=O)C(=O)N(CCN3CCOCC3)C2c2cccs2)cnn1-c1ccccc1 (stereo not given),11µM*,u,25%,13%,i,4
Cc1cc(C)c(S(=O)(=O)NCCc2sc3nc(-c4ccc(F)cc4)nn3c2C)c(C)c1,-1%,x,1%,x,x,-21
COc1ccc(C(=O)OCc2cc(=O)oc3cc(C)ccc23)cc1S(=O)(=O)N1CCOCC1,-10%,u,x,x,i,8
COc1ccc(CCNC(=O)C2CCN(S(=O)(=O)c3ccc(-n4cnnn4)cc3)CC2)cc1OC,0%,-28%,0%,-13%,x,22
Cc1cccn2c(=O)c3cc(C(=O)NCc4ccco4)c(=N)n(C(C)C)c3nc12,14µM*,u,6%,5%,i,15
Cc1ccc(C(CC(=O)NCC2(c3ccccc3)CCCC2)c2ccccc2)c(O)c1 (stereo not given),-8%,x,2%,x,x,-65*
COC(=O)c1cccc(Nc2cc(C)nc(-c3ccccc3O)n2)c1,-3%,1%,-1%,u,i,-7
CSc1nc(SCC(=O)O)c2sc3nc(-c4ccccc4)c4c(c3c2n1)CCC4,-15%,u,28µM*,7%,i,0
